The target of test [1] is Cytochrome P450 1A2 (Homo sapiens) (UniProt P05177). Briefly: p450-cyp1a2 (AID 410; calls by dose curve; note: potency is the fitted concentration of half-maximal effect;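 for activity change, negative = inhibition: -100% = full effect of reference inhibitor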). An outline of the steps: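 20nM CYP1A2 with 100uM Luciferin-ME (at Km) in 100mM KPO4; compound preincubated 10 min, NADPH regeneration added, 60 min at room temperature. Luciferin quantified by luminescence after detection reagent; normalized to 57 uM furafylline.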
Test [2] is described as follows: Stat Signaling Pathway (AID 446; active = well fitted curve in either direction with a large enough effect, not every such curve was filed as active;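 note: ME-180 cervical cancer cells given 40 pM IL-6 alongside compound; SIE-controlled beta-lactamase reporter measured as 460/530 nm FRET emission ratio; % is set by controls: 0 for no effect and ±100 for the full control effect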). Particulars: ME-180 SIE beta-lactamase reporter, IL-6 stimulated, 5 h; at 7.69 µM (top of the series) unless noted. An outline of the steps: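 ME-180 cells carrying a SIE-driven beta-lactamase reporter are stimulated with 40 pM IL-6 for 5 h at 37C in the presence of compound. The 460/530 nm FRET substrate ratio is read after 2.5 h at RT. Data are normalised to 300 pM IL-6 and to 125 nM JAK inhibitor controls.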

Test [3] has as its target Glucocorticoid receptor (Homo sapiens) (UniProt P04150). Briefly: GR-GFP Redistribution (AID 450;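 active = compounds whose dose series gives a full or clear partial fitted curve of increased nuclear translocation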; note: potency is the fitted concentration of half-maximal effect). Particulars: U2OS GR-GFP nuclear translocation, laser cytometry, 2 h.
Test [4] has the same target. Briefly: GR-EFC Redistribution (AID 451; calls by dose curve; note: potency is the fitted concentration of half-maximal effect). Particulars: CHO-K1 GR-EFC translocation, beta-gal luminescence, 2 h. The method, boiled down:
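CHO-K1 cells stably expressing nuclear-localized β-gal enzyme acceptor and GR fused C-terminally to the enzyme donor fragment; ligand-driven nuclear translocation restores β-gal by complementation. Compounds titrated up to 46 uM final, 2 h at 37 °C; luminescence read.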

For test [5], the target named is Mitogen-activated protein kinase 10 (Mus musculus) (UniProt Q61831). Briefly: JNK3 AlphaScreen Assay (AID 530; active = well fitted curve in either direction with a large enough effect, not every such curve was filed as active;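 note: kinase came from lysate of stimulated human HepG2 cells; signal reports phosphorylation of biotinylated GST-cJun 1-79 at Ser73 with 10 µM ATP; % is set by controls: 0 for no effect and ±100 for the full control effect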). An outline of the steps:
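Inhibitors reduce antibody binding to phosphorylated biotin-cJun, lowering AlphaScreen luminescence. Lysates from HepG2 cells pre-activated by IL-1beta plus TNF-alpha supplied JNK3; compounds were titrated.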

The target in test [6] is 3',5'-cyclic-AMP phosphodiesterase 4B (Homo sapiens) (UniProt Q07343). Briefly: qHTS Assay for Inhibitors of PDE-IV (AID 607; active = well fitted activation curve with a large enough effect in the main read-out, with a control signal flat, not every such curve was filed as active; note: % of control where 0% means no effect). The method, boiled down:
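HEK293 ACTOne cells with CNG channel (1000/well), endogenous PDE4; membrane potential dye, compounds up to 22.9 uM final. Fluorescence Ex 535/Em 590; RO 20-1724 (100 uM final) as reference.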

Test [7] deals with Cytochrome P450 3A4 (Homo sapiens) (UniProt P08684). Briefly: qHTS Assay for Inhibitors and Substrates of Cytochrome P450 3A4 (AID 884). Note: potency is the fitted concentration of half-maximal effect; nearly all actives have a fitted effect of over 50% in size. An outline of the steps: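 20 nM human CYP3A4 with 25 uM Luciferin-PPXE (at KM) in 200 mM KPO4, preincubated 10 min with compound; NADPH regeneration started a 60 min RT reaction. Luciferin detected by luminescence, normalized to 57 uM ketoconazole as full inhibition.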

The target is the same in test [8]. Briefly: qHTS Assay for Activators of Cytochrome P450 3A4 (AID 885). Note: nearly all actives have a fitted effect of over 65% in size. An outline of the steps: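 Human CYP3A4 (20 nM) with Luciferin-PPXE at 25 uM (its KM) in 200 mM KPO4; 10 min compound preincubation, then NADPH regeneration and 60 min reaction at RT. Luciferin read by luminescence; normalized to 57 uM ketoconazole full inhibition.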
The nature of test [9]: qHTS Assay for Lipid Storage Modulators (AID 1519; calls by dose curve). Particulars: Drosophila S3 cells, BODIPY lipid droplet/cell ratio, laser cytometry, cells loaded with oleic acid; for activity change, negative = inhibition: at 57.5 µM (top of the series). An outline of the steps: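 Cells seeded at 5,000 per well were treated with compounds over a concentration series and loaded with oleic acid (400 uM, as added). Lipid droplet fluorescence (488 nm excitation, 500-530 nm channel) was read by laser-scanning cytometry and normalized to 20 uM Triacsin C.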

Test [10] addresses Ubiquitin carboxyl-terminal hydrolase 1 (Homo sapiens) (UniProt O94782). The experiment in a line: Inhibitors of USP1/UAF1: Pilot qHTS (AID 504865).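 Note: rhodamine fluorescence freed from ubiquitin-rhodamine substrate followed over time; top concentration of the series differs between compounds; % is set by controls: 0 for no effect and ±100 for the full control effect; nearly all actives have a fitted effect of over 35% in size.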 The method, boiled down: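 In 50mM HEPES pH 7.8 containing 0.5mM EDTA, 1mM TCEP, 0.1 mg/ml BSA and 0.01% Tween-20, 1nM USP1/UAF1 is exposed to compound for 15 min, then Ub-Rho (150nM final) is added and fluorescence is read over time.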

Test [11] is described as follows: Primary qHTS for small molecule stabilizers of the endoplasmic reticulum resident proteome: Secreted ER Calcium Modulated Protein (SERCaMP) assay (AID 1508630). Note: % is set by controls: 0 for no effect and ±100 for the full control effect. The method, boiled down:
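GLuc-SERCaMP-expressing SH-SY5Y cells, pretreated 16 h with compound, are challenged with thapsigargin to empty ER calcium stores; after 4 h, coelenterazine is added directly to the medium and luminescence is imaged.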

Test [12] can be described thus: NFAT Signaling Pathway (AID 444; active = well fitted curve in either direction with a large enough effect, not every such curve was filed as active;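 note: carbachol stimulus at about its EC50 of 1 µM final; % is set by controls: 0 for no effect and ±100 for the full control effect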). Particulars: Jurkat NFAT-bla M1, carbachol, beta-lactamase ratio, 5 h; at 7.69 µM (top of the series) unless noted. The method, boiled down: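 Jurkat cells carrying an NFAT-driven β-lactamase reporter and co-transfected muscarinic M1 receptor were treated with compound plus carbachol (1 uM final, an EC50 level) for 5 h at 37 °C. CCF4 loading followed for 1 h at RT; 460/530 nm ratio gave %activity.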

The target in test [13] is Lysosomal acid glucosylceramidase (Homo sapiens) (UniProt P04062). Briefly: Glucocerebrosidase-p2 (AID 348; in the data active = potency below about 10 µM; note: potency is the fitted concentration of half-maximal effect). Particulars: purified GBA, blue fluorogenic substrate, 40 min. The method, boiled down:
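Compounds titrated from 0.6 nM upwards against 0.2 nM enzyme in pH 5.9 citric acid/KH2PO4, taurocholate, tween-20; blue fluorogenic substrate 80 uM, 40 min room temperature, stopped and read Ex 365/Em 440 for AC50.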

Test [14] has as its target Dual specificity protein kinase CLK4 (Homo sapiens) (UniProt Q9HAZ1). The experiment in a line: qHTS Assay for Inhibitors of CDC-like Kinase 4 (Kinase-Glo Assay) (AID 1770). Note: % is set by controls: 0 for no effect and ±100 for the full control effect; nearly all actives have a fitted effect of over 65% in size. The method, boiled down:
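Substrate mix (RS peptide 100 uM, ATP 1 uM) dispensed, compound pinned in, then Clk4 added to 25 nM final. Incubated 4.5 h at RT; Kinase-Glo reagent added, luminescence read after 5 min.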

Test [15] has the same target. Briefly: qHTS Assay for Inhibitors of CDC-like Kinase 4 (ADP-FP Assay) (AID 1795).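 Note: recombinant human CLK4 phosphorylating RS repeat peptide at 1 µM ATP; % is set by controls: 0 for no effect and ±100 for the full control effect; nearly all actives have a fitted effect of over 60% in size.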 The method, boiled down: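 Clk4 6.25 nM; RS peptide 100 uM; ATP 1 uM; 25 mM Tris pH 7.5, 10 mM MgCl2; 1 h reaction. ADP detected via antibody/orange tracer FP displacement; TG003 positive control.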
For test [16], the target named is Rap guanine nucleotide exchange factor 3 (Homo sapiens) (UniProt O95398). Briefly: Confirmatory qHTS for antagonist of cAMP-regulated guanine nucleotide exchange factor 3 (EPAC1) (AID 1645880).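 Note: plate controls were DMSO only for no effect and full effect of the ATA control for full effect; nearly all actives have a fitted effect of over 55% in size.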 The method, boiled down:
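Nucleotide exchange uses 100 nM EPAC1, 250 nM RAP1B-BODIPY-GDP and 50 uM GDP, with compounds in a concentration-titration series. After 5 min at room temperature, fluorescence (480 nm ex/540 nm em) is read every 5 min for 30 min. Data are normalized to control ATA and DMSO.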

For test [17] the target is unchanged. Briefly: Confirmatory qHTS for agonist of cAMP-regulated guanine nucleotide exchange factor 3 (EPAC1) (AID 1645881).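 Note: EPAC1 catalysed release of BODIPY-GDP from Rap1B seen as fluorescence loss; 100% = effect of cAMP agonist control; nearly all actives have a fitted effect of over 75% in size.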
In test [18] the target is Rap guanine nucleotide exchange factor 4 (Homo sapiens) (UniProt Q8WZA2). The experiment in a line: Confirmatory qHTS for agonist of cAMP-regulated guanine nucleotide exchange factor 4 (EPAC2) (AID 1645884).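 Note: nucleotide exchange releases bodipy-GDP from Rap1 and this lowers its fluorescence; % is set by controls: 0 for no effect and ±100 for the full control effect; nearly all actives have a fitted effect of over 65% in size.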
Test [19] has the same target. Briefly: Confirmatory qHTS for antagonist of cAMP-regulated guanine nucleotide exchange factor 4 (EPAC2) (AID 1645885). Note: % is set by controls: 0 for no effect and ±100 for the full control effect; nearly all actives have a fitted effect of over 25% in size.
Setting [20] is: measured here: cell count channel max response.
Where [21] appears, read: measured here: lipid channel max response.

Inconclusive results are not listed. Activity calls are given as the source filed them. Unless noted, calls come from the whole dose curve; as a rule, active = well fitted curve in the direction sought with a large enough effect; inconclusive = small, poorly fitted or top-dose-only effect, or another doubt; inactive = no such curve, though single readings can be large; an effect the other way counts as inactive or inconclusive.

Sequence of Glucocorticoid receptor (Homo sapiens) (P04150 whole entry, looked up): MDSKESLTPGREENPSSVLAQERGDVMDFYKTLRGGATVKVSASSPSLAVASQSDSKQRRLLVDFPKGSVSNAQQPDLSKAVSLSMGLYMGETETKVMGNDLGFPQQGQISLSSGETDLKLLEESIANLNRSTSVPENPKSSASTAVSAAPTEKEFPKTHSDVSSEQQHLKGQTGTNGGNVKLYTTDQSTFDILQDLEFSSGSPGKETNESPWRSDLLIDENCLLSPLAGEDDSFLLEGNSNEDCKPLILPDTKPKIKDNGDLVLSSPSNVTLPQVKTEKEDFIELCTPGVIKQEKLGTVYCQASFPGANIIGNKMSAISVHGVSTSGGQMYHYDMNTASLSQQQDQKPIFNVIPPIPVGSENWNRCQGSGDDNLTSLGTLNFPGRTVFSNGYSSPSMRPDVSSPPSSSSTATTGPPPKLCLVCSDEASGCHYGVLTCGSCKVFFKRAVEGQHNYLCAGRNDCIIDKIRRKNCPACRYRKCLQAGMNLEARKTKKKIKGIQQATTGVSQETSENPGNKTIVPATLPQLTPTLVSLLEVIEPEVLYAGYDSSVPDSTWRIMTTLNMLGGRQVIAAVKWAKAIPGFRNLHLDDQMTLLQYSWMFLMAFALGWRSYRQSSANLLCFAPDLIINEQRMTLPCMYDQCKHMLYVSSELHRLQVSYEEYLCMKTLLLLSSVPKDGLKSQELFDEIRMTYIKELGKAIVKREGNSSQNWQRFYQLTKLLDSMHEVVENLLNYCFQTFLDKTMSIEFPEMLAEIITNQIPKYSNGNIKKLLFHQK
Sequence of Cytochrome P450 3A4 (Homo sapiens) (P08684 whole entry, looked up): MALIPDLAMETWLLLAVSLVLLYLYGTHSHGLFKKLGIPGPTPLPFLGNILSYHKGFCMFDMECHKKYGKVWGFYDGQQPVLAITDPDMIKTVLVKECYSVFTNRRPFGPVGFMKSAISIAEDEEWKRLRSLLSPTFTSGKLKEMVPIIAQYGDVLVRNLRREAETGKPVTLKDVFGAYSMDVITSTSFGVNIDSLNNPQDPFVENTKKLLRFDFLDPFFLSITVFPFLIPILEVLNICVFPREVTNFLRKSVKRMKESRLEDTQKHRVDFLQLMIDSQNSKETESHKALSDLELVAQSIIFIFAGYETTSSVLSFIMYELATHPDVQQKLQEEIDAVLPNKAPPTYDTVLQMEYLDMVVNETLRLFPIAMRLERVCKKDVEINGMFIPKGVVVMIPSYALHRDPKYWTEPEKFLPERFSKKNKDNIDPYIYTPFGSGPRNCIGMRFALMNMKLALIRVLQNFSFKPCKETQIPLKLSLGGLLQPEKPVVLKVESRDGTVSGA
Sequence of Cytochrome P450 1A2 (Homo sapiens) (P05177 whole entry, looked up): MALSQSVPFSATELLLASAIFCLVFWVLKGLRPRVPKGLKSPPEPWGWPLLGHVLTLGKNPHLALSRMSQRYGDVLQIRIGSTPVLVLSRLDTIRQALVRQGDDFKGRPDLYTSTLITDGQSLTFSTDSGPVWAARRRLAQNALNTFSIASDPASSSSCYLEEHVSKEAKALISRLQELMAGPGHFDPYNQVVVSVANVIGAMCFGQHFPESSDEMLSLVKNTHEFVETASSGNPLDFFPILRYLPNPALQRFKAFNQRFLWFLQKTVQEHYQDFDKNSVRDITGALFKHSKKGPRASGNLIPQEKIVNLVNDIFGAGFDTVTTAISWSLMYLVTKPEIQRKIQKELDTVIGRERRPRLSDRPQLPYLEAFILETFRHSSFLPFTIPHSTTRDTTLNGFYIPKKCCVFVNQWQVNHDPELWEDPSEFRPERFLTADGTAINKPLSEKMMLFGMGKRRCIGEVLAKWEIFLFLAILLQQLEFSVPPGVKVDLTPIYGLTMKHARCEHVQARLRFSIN
Sequence of 3',5'-cyclic-AMP phosphodiesterase 4B (Homo sapiens) (Q07343 whole entry, looked up): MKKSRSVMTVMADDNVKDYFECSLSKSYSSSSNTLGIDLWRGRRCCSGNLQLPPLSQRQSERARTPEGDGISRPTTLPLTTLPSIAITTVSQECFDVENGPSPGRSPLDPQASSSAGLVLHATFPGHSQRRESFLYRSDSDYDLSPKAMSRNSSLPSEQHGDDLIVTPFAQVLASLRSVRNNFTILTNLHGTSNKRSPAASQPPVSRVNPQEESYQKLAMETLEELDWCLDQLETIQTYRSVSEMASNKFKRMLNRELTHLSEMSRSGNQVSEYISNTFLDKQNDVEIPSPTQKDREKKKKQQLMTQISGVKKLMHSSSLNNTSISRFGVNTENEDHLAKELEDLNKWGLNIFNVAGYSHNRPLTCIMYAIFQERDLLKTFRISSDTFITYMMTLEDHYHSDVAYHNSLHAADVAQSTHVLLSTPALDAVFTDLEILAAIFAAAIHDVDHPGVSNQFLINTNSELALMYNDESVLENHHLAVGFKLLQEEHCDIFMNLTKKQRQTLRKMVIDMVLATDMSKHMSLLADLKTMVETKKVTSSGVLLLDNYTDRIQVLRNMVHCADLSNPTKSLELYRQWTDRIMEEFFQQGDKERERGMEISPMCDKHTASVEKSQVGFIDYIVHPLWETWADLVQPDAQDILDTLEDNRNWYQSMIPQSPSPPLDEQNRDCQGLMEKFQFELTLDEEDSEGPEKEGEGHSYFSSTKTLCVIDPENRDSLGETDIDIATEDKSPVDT
Sequence of Ubiquitin carboxyl-terminal hydrolase 1 (Homo sapiens) (O94782 whole entry, looked up): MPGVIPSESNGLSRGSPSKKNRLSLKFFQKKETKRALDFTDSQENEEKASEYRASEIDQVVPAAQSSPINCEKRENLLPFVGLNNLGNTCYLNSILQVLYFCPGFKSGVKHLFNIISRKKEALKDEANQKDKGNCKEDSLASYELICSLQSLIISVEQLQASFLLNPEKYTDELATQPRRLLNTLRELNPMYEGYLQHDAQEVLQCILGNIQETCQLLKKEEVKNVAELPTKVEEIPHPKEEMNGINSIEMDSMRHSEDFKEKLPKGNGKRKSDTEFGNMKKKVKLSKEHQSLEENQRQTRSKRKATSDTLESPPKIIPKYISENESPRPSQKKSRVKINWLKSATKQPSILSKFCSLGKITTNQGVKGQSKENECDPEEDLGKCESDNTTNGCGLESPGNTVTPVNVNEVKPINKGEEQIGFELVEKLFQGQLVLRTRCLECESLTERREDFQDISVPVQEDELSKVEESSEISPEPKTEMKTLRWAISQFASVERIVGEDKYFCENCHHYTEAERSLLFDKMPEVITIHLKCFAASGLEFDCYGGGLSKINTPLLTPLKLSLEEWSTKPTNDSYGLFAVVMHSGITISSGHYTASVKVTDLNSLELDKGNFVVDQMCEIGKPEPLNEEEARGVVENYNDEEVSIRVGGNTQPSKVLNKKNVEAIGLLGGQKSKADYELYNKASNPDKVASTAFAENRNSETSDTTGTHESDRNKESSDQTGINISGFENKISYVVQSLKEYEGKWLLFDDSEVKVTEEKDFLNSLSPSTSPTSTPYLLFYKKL
Sequence of Rap guanine nucleotide exchange factor 4 (Homo sapiens) (Q8WZA2 whole entry, looked up): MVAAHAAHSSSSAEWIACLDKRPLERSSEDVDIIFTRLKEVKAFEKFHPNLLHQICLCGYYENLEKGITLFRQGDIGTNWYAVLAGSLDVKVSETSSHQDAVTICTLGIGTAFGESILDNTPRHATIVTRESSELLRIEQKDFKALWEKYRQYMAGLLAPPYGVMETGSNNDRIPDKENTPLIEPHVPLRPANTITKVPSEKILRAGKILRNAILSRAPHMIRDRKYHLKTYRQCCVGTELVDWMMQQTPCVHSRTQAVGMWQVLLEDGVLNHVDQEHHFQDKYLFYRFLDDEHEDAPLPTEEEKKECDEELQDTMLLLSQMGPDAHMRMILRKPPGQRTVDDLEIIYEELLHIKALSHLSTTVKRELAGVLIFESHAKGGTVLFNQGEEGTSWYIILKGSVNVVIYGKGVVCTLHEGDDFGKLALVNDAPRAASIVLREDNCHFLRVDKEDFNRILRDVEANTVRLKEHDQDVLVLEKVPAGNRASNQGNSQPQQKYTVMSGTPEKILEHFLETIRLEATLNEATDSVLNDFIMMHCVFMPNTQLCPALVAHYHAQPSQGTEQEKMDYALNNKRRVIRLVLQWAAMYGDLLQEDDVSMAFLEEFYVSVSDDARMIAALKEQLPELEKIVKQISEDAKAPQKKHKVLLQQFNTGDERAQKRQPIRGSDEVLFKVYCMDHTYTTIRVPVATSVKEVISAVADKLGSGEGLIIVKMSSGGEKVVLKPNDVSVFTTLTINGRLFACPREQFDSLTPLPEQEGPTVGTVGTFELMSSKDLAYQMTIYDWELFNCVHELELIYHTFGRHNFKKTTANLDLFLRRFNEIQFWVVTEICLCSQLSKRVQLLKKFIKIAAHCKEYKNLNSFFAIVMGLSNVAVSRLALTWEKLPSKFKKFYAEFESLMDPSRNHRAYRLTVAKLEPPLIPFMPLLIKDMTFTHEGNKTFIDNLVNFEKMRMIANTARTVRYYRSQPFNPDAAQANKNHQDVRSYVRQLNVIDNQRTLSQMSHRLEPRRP
Sequence of Dual specificity protein kinase CLK4 (Homo sapiens) (Q9HAZ1 whole entry, looked up): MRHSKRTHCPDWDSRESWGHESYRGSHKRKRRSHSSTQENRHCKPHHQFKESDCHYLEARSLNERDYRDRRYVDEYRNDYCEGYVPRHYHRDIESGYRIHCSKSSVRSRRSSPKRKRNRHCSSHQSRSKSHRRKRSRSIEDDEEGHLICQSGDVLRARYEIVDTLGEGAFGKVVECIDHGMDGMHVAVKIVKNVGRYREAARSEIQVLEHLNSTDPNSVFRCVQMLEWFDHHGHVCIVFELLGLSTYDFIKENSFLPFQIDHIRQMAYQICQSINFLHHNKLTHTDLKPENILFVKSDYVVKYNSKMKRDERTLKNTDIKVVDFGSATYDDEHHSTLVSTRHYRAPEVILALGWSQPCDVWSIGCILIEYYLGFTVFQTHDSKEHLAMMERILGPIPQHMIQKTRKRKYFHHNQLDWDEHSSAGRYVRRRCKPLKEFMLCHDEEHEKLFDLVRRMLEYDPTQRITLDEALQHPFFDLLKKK

On to `CS(=O)(=O)Nc1cccc(-c2ccc3ncnc(NCc4cccnc4)c3c2)c1`, for which the Potency was 0.316 µM (active) in test [1], > 46 µM (inactive) in test [3], > 46 µM (inactive) in test [4] and 0.398 µM (active) in test [7]. The activity, negative = inhibition in test [2] is -6% (inactive). Besides, the Potency entry in [5], in test [6], in test [8] and in test [10] was “inactive” in each case. Moreover, the activity change, negative = inhibition in test [9] is 10.4% (inactive). Besides, the max response in [9] (setting [20]) came out at 2.04%; in test [9] (setting [21]) it was 13.1%. The outcome in test [11] was inactive.
Take `COc1ccc(Oc2ncc3nc(-c4ccc(F)cc4)c(=O)n(C)c3n2)cc1`: the results for the Potency in test [1], in test [4] and in test [7] were 2 µM (active), > 46 µM (inactive) and 3.98 µM (active), respectively. In addition, the results for the activity change, negative = inhibition in test [12] and in [9] were -22.3% (inactive) and 4.46% (inactive), respectively. In addition, the activity, negative = inhibition in [2] was 12.3% (inactive). The Potency entry in [5], in [6] and in test [8] was “inactive” in each case. Besides, the max response in [9] (setting [20]) came to 18%; in test [9] (setting [21]) it was 24.3%. For the same molecule, the outcome in [11] was inactive.
Take `Cc1nc2cnc(N3CCNCC3)nc2n(CCC#N)c1=O`: the activity change, negative = inhibition was -8.3% (inactive) in test [12] and 4.65% (inactive) in test [9]. The activity, negative = inhibition in test [2] was -12.7% (inactive). Besides, the figures for the Potency in [3] and in [4] were > 9.22 µM (inactive) and > 46 µM (inactive), respectively. For the same molecule, the Potency result in test [5] and in test [6] was “inactive” throughout. In addition, the max response was 11.9% in test [9] (setting [20]) and 19.3% in [9] (setting [21]). Besides, in test [11], the result was inactive.
`N[C@H](C(=O)O)c1ccc(O)c(C(=O)O)c1`: the Potency entry in [1], in [5], in test [6] and in [10] was “inactive” in each case. For the same molecule, the Potency in test [3] is > 46 µM (inactive). The activity change, negative = inhibition in [9] was 1.32% (inactive). Besides, the max response in test [9] (setting [20]) is 18.1%; in test [9] (setting [21]), 22.5%. Also, in test [11], the result was inactive.
For the molecule `COc1ccc(-n2c(=O)c(-c3ccc(Cl)cc3)nc3cnc(N(C)C)nc32)cc1`, the Potency in test [13] is > 11.4 µM (inactive); in [3] it was > 9.22 µM (inactive); in [4] it was > 46 µM (inactive). Further, the Potency entry in test [5], in [14], in test [15], in test [10], in test [16] and in test [17] was “inactive” each time. Further, the Potency entry in test [18] and in [19] was “inactive” in each case. Moreover, the result in test [11] was inactive.
Turning to `Clc1cccc2c1CN(C1=NCCN1)C2`, the Potency was 0.398 µM (active) in test [1], > 46 µM (inactive) in [3] and > 46 µM (inactive) in [4]. For the same molecule, the Potency result in test [5], in [6] and in test [10] was “inactive” in each case. In test [9], the activity change, negative = inhibition is 3.4% (inactive). In addition, the figures for the max response in test [9] (setting [20]) and in test [9] (setting [21]) were 12.9% and 20.6%, respectively. Moreover, the outcome in [11] was inactive.
Turning to `CS(=O)(=O)c1ccc(Cn2c3c(c4cc(F)cc(F)c42)CCC[C@H]3CC(=O)O)cc1`, the Potency result in test [1], in test [5] and in test [8] was “inactive” in each case. In addition, the Potency in test [3] and in [4] was > 46 µM (inactive) in each case. The activity change, negative = inhibition in [9] was -2.09% (inactive). Besides, the max response amounted to 15% in test [9] (setting [20]) and 14.3% in test [9] (setting [21]). Moreover, the outcome in test [11] was inactive.
Turning to `N#CCCn1c(=O)c(-c2cccs2)nc2cnc(N3CCNCC3)nc21`, the Potency in test [3] was > 9.22 µM (inactive); in test [4] it was > 46 µM (inactive). The Potency entry in test [5] and in test [6] was “inactive” each time. Also, the activity change, negative = inhibition in test [9] was -0.055% (inactive). Moreover, the values for the max response in [9] (setting [20]) and in [9] (setting [21]) were 5.4% and 9.49%, respectively. Besides, the outcome in test [11] was inactive.

These data come from PubChem BioAssay (NCATS).
